Test results published in PubChem BioAssay (EPA / NIEHS).
Results filed as inconclusive are left out. Activity calls are given as the source filed them. How the source made its calls, unless noted: active means hit-call score of the fitted dose curve at least 0.9, where 1 is the maximum; inconclusive means response in the unintended direction; inactive means score below 0.9.

What was measured:
[1] = target: human Vascular Endothelial Growth Factor Receptor 2 (VEGFR2), KDR (gene 3791) (UniProt P35968); assay: NVS_ENZ_hVEGFR2: NovaScreen (NVS) Enzymatic Assay for human Vascular Endothelial Growth Factor Receptor 2 (VEGFR2) (AID 2283230)
Experimental: NVS_ENZ_hVEGFR2 is a biochemical, single-readout assay that uses extracted gene-proteins in a cell-free assay. Measurements were taken 1 hour after chemical dosing in a 384-well plate.NVS_ENZ_hVEGFR2 is one of one assay component(s) measured or calculated from the NVS_ENZ_hVEGFR2 assay. It is designed to make measurements of enzyme activity, a form of enzyme reporter, as detected with fluorescence intensity signals by Fluorescence and electrophoretic mobility shift technology.Data from the assay component NVS_ENZ_hVEGFR2 was analyzed into 1 assay endpoint. This assay endpoint, NVS_ENZ_hVEGFR2, was analyzed in the positive analysis fitting direction relative to DMSO as the negative control and baseline of activity. Using a type of enzyme reporter, loss-of-signal activity can be used to understand changes in the enzymatic activity as they relate to the gene KDR. Furthermore, this assay endpoint can be referred to as a primary readout, because this assay has produced multiple assay endpoints where this one serves a enzymatic activity function. To generalize the intended target to other relatable targets, this assay endpoint is annotated to the kinase intended target family, where the subfamily is receptor tyrosine kinase. […]

[2] = target: rat Constitutive Nitric Oxide Synthase (CNOS), Nos1 (gene 24598) (UniProt P29476); assay: NVS_ENZ_rCNOS: NovaScreen (NVS) Enzymatic Assay for rat Constitutive Nitric Oxide Synthase (CNOS) (AID 2283236)
Summary of the method: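 Single 25 uM duplicate screen, then concentration series to 50 uM for chemicals meeting threshold. Rat brain membrane-derived CNOS activity detected radiometrically by filtration and scintillation counting, 1 h after compound addition; DMSO as baseline.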

[3] = target: human Neurokinin, NK2 Receptor, TACR2 (gene 6865) (UniProt P21452); assay: NVS_GPCR_hNK2: NovaScreen (NVS) G Protein-Coupled Receptor Assay for human Neurokinin, NK2 Receptor (AID 2283278);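 further: actives reduce bound radioligand signal relative to DMSO baseline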
Summary of the method: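 Filter-based scintillation counting measured radioligand bound to receptor extracted from CHO cells, 4 hours after compound addition. Chemicals screened first at 25 uM in duplicate, with actives retested in concentration series relative to DMSO.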

[4] = target: human Opioid Receptor Mu (Opiate Mu), OPRM1 (gene 4988) (UniProt P35372); assay: NVS_GPCR_hOpiate_mu: NovaScreen (NVS) G Protein-Coupled Receptor Assay for human Opioid Receptor Mu (Opiate Mu) (AID 2283290);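 further: hits lower bound tracer signal versus DMSO meaning displacement of the ligand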
Summary of the method: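 CHO-derived receptor protein, cell-free; radioligand displacement, filtration + scintillation counting, read at 2.5 h. DMSO = negative control/baseline. Primary: 25 uM single conc, duplicate; secondary: concentration series.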

[5] = TAMU_HCS_1.5hr_SingleDonor1434_Cytotoxicity: Cytotoxicity Assessment using High-content Screening (HCS) Fluorescent Imaging for the Texas A&M University (TAMU) 1.5-hr Human Induced Pluripotent Stem Cell (iPSC)-derived Cardiotoxicity Assay (AID 2284234)
Summary of the method: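 Nuclear counts from Hoechst 33342 imaging define cytotoxicity here, with EC10 (10% cell-count loss relative to DMSO) as point of departure. iPSC cardiomyocytes received 0.2-100 uM test chemical in 0.5% DMSO for 1.5 h at 37 C.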

[6] = target: rat CYP2A1, Cyp2a1 (gene 24894) (UniProt P11711); assay: NVS_ADME_rCYP2A1: NovaScreen (NVS) CYP450-related Enzyme Activity (ADME) Assay for rat CYP2A1 (AID 2283114; active means hit-call score of the fitted dose curve at least 0.9, where 1 is the maximum; inactive means score below 0.9)
Experimental: NVS_ADME_rCYP2A1 is a biochemical, single-readout assay that uses extracted gene-proteins in a cell-free assay. Measurements were taken 0.75 hour after chemical dosing in a 96-well plate.NVS_ADME_rCYP2A1 is one of one assay component(s) measured or calculated from the NVS_ADME_rCYP2A1 assay. It is designed to make measurements of enzyme activity, a form of enzyme reporter, as detected with fluorescence intensity signals by Fluorescence technology.Data from the assay component NVS_ADME_rCYP2A1 was analyzed into 1 assay endpoint. This assay endpoint, NVS_ADME_rCYP2A1, was analyzed in the positive analysis fitting direction relative to Acetonitrile as the negative control and baseline of activity. Using a type of enzyme reporter, loss-of-signal activity can be used to understand changes in the enzymatic activity as they relate to the gene Cyp2a1. Furthermore, this assay endpoint can be referred to as a primary readout, because this assay has produced multiple assay endpoints where this one serves a enzymatic activity function. To generalize the intended target to other relatable targets, this assay endpoint is annotated to the cyp intended target family, where the subfamily is xenobiotic metabolism. […]

[7] = tested on: rat Monoamine Oxidase, MAO-A, Central (MAOAC), gene 29253; assay: NVS_ENZ_rMAOAC: NovaScreen (NVS) Enzymatic Assay for rat Monoamine Oxidase, MAO-A, Central (MAOAC) (AID 2283243);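 further: potency refers to inhibition seen as signal drop below DMSO baseline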
Summary of the method: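 Scintillation read-out of MAO-A activity in rat brain lysate, 1.5 h post-dosing. Primary single-concentration screen: 25 uM, duplicate; actives re-tested in concentration series. DMSO = negative control/baseline.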

[8] = target: rat Neonicotinoid receptor (NNR), Chrna7 (gene 25302) (UniProt Q05941); assay: NVS_LGIC_rNNR_BungSens: NovaScreen (NVS) Ligand-Gated Ion Channel Assay for rat Neonicotinoid receptor (NNR) (AID 2283315)
Summary of the method: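 Rat cortical membrane preparation incubated 2.5 h with tritiated or iodinated radioligand and test chemical. Bound radioactivity was filtered and counted by scintillation, and displacement was analysed against DMSO.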

Chain of human Vascular Endothelial Growth Factor Receptor 2 (VEGFR2), KDR (gene 3791) (P35968 whole entry, looked up): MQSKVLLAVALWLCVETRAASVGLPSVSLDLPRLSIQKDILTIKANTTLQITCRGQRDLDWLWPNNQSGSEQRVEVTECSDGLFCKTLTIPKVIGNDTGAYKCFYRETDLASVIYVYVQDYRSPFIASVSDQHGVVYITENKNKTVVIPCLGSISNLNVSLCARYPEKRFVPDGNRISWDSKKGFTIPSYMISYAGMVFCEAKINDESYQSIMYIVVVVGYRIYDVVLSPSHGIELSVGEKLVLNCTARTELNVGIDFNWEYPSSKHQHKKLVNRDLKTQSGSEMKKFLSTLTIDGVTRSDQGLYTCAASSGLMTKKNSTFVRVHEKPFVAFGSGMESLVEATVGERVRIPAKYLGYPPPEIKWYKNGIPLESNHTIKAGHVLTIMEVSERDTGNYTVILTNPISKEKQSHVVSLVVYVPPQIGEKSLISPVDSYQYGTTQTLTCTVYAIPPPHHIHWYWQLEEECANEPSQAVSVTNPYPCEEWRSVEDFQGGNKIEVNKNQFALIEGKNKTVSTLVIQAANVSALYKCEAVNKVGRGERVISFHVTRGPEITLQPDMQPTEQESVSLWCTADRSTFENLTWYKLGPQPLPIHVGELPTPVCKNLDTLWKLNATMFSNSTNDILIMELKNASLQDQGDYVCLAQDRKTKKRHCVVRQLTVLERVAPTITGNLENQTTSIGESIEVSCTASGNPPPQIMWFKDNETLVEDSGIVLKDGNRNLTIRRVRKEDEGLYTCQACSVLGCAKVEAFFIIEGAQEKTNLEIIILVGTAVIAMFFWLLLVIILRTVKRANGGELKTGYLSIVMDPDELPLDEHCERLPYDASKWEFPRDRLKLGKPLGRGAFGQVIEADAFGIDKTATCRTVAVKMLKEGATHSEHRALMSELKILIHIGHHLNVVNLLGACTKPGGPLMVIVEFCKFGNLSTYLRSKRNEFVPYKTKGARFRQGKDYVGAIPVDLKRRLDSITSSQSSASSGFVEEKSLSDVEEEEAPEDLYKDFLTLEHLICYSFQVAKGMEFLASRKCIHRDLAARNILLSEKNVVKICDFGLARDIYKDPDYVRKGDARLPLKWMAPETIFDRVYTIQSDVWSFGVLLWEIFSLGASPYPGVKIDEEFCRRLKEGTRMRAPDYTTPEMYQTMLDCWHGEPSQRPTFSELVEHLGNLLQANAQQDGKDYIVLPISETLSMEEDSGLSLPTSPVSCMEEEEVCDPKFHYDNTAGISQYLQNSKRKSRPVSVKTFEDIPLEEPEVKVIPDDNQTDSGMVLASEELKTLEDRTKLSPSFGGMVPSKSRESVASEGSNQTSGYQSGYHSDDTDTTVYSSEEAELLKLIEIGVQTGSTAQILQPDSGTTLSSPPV
Chain of human Neurokinin, NK2 Receptor, TACR2 (gene 6865) (P21452 whole entry, looked up): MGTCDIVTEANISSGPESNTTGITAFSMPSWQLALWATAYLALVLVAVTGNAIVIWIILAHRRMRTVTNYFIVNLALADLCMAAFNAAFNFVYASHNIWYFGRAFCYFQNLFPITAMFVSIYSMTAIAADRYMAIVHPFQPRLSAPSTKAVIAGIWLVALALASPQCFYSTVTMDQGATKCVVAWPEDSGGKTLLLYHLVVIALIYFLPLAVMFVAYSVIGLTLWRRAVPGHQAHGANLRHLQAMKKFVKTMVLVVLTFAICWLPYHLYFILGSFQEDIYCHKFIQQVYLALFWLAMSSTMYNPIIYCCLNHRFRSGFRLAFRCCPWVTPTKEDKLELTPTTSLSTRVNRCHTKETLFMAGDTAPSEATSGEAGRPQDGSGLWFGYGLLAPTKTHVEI
Chain of rat CYP2A1, Cyp2a1 (gene 24894) (P11711 whole entry, looked up): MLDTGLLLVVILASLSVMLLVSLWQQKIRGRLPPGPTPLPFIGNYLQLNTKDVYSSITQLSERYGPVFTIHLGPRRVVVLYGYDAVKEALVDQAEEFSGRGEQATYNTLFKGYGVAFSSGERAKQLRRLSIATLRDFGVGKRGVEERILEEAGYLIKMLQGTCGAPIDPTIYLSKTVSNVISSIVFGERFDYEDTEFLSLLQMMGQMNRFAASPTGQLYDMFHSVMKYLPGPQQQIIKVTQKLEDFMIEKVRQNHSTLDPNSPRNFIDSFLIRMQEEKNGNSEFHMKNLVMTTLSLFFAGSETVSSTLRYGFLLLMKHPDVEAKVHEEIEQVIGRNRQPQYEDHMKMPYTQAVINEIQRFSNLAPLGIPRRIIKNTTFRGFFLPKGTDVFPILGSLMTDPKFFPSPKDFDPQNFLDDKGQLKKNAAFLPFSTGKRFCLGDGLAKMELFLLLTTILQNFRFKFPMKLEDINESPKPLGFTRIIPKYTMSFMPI
Chain of rat Neonicotinoid receptor (NNR), Chrna7 (gene 25302) (Q05941 whole entry, looked up): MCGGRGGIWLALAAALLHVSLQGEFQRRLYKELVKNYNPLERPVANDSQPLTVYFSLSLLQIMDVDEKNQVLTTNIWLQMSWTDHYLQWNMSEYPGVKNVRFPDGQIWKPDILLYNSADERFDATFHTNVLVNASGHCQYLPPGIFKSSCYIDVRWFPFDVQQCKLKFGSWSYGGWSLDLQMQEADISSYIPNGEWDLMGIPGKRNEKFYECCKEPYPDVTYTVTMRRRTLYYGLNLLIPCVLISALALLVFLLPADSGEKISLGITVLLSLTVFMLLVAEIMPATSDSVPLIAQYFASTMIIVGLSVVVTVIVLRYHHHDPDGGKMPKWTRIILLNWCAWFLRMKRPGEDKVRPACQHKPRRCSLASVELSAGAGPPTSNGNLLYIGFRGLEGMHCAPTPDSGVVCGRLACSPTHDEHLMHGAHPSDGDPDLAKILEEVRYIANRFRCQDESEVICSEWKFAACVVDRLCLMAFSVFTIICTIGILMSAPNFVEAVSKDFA
Chain of rat Constitutive Nitric Oxide Synthase (CNOS), Nos1 (gene 24598) (P29476 whole entry, looked up): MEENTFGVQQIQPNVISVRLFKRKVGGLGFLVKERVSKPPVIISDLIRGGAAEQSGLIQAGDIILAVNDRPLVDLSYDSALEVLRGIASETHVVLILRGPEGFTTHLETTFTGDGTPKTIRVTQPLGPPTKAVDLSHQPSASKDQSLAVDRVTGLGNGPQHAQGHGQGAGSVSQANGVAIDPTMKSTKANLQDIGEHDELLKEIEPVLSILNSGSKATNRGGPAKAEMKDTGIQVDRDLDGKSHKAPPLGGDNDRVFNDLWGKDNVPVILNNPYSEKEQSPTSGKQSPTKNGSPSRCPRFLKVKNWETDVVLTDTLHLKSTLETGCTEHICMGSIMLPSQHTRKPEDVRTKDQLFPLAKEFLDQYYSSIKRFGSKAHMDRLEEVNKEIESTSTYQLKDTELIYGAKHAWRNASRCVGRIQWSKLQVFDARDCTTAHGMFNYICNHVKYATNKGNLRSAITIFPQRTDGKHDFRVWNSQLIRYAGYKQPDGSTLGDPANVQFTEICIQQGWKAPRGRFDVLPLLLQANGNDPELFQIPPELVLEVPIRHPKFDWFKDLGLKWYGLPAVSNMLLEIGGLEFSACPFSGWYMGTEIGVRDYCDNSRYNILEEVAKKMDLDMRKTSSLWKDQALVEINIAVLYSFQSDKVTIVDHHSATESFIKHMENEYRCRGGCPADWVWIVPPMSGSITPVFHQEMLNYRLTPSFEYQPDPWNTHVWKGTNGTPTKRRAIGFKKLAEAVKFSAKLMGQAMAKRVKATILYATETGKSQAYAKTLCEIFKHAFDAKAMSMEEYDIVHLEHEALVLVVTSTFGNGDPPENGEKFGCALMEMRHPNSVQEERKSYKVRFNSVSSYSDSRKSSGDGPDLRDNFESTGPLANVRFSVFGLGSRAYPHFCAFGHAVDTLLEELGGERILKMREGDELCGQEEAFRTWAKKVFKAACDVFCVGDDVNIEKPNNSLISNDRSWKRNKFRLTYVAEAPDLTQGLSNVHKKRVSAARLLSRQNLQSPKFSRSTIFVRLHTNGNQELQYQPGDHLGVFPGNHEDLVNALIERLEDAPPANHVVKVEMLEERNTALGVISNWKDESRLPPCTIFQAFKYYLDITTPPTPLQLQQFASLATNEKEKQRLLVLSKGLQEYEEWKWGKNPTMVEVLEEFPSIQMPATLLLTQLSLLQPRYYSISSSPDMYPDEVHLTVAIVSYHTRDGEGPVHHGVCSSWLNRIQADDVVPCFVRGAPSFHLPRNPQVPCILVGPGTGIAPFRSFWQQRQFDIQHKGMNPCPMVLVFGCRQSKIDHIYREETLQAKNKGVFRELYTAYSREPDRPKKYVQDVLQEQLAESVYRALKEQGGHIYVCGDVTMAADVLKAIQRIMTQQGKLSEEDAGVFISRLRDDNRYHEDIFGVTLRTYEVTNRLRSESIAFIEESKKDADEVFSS
Chain of human Opioid Receptor Mu (Opiate Mu), OPRM1 (gene 4988) (P35372 whole entry, looked up): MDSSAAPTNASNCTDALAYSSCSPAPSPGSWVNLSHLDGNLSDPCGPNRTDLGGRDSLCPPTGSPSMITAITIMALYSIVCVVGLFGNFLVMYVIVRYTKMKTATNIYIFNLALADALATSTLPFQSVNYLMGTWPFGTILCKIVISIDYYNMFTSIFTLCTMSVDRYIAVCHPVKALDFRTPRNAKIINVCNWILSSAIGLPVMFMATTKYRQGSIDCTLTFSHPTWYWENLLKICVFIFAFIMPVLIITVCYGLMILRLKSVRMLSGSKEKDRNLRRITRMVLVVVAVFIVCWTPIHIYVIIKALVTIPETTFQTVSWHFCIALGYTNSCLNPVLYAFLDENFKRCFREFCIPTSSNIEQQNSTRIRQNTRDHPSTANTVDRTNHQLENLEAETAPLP

For `O=[N+]([O-])c1ccc(Cl)cc1`, the outcome [1] was “inactive” and the outcome [2] was “inactive”.

With `O=C1C=CC(=O)C=C1` the AC50 [3] was 927 nM (active), the AC50 [4] was 9.86 µM (active) and the outcome [5] was “inactive”.

For `CC(Cc1ccc(C(C)(C)C)cc1)CN1C[C@@H](C)O[C@@H](C)C1` (stereo partly drawn), the AC50 [6] was 3.26 µM (active).

With `CNC(=O)Oc1cc(C)c(SC)c(C)c1` the AC50 [7] was 14 µM (active).

With `CCc1cc(C)cc(CC)c1-c1c(OC(=O)C(C)(C)C)n2n(c1=O)CCOCC2` the AC50 [8] was 6.11 µM (active).
